Our source for the Potency values is PubChem BioAssay AID624331 (National Center for Advancing Translational Sciences (NCATS), 2012).

This assay is described as follows: qHTS assay for re-activators of p53 using a Luc reporter: Hit Validation with no p53 Expressed. The conditions noted are these: p53-null cells, luciferase reporter counter-screen; series mostly up to 46.1 µM. The procedure, abridged: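 Counter-screen of primary hits in a cell line not transfected with p53, in Opti-MEM with 10% FBS; compounds at several concentrations (10 mM stock, 1:5; top 46.1 µM in well), 24 h at 37 deg C, 5% CO2. Luminescence read after 10 min with Amplite reagent.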

Inconclusive results are not listed. Entries that show only a call come without a potency. Activity calls are given as the source filed them. The call rests on the fitted dose curve; in most records, active means well fitted activation curve with a large enough effect; inconclusive means small, poorly fitted or top-dose-only effect; inactive means no such curve, though single readings can be large or run the other way.

As to `CN1CCN(C2=C(Cl)C(=O)N(Cc3ccccc3)C2=O)CC1`, the Potency result was “inactive”.

For the molecule `Cc1cc2[nH]c3ccccc3c2c(C)n1`, the Potency entry is “inactive”.

In the case of `O=c1cc(-c2ccc3c(c2)OCCO3)oc2ccc(Cl)cc12`, the Potency result was “inactive”.

In the case of `COc1ccc2[nH]c(=O)c3c(c2c1)OC(C)(C)C=C3`, the Potency result was “inactive”.

For the molecule `COc1cc(C(=O)N/N=C(\c2ccccc2)c2ccccn2)cc(OC)c1OC`, the Potency result is “inactive”.

Consider `Cc1cc(=O)[nH]c(N/N=C/c2ccccn2)n1`, for which the Potency entry is “inactive”.

For the molecule `O=C(c1cnn(-c2ccccc2)c1)c1ccccc1O`, the Potency result is “inactive”.

In the case of `Cc1ccc(CSc2nc3ccncc3[nH]2)cc1`, the Potency result is “inactive”.

`Cc1ccc2nc(-c3ccc(NC(=O)CN4C(=O)c5ccccc5C4=O)cc3)sc2c1`: the Potency result is “inactive”.

As to `CCCN(C(=O)c1cccc(S(=O)(=O)N2CCCc3ccccc32)c1)C1CCS(=O)(=O)C1` (stereo not given), the Potency result is “inactive”.

As to `CC12CN(C(=O)c3cccc([N+](=O)[O-])c3)C3(C#N)CC1CCC23C` (stereo not given), the Potency entry was “inactive”.

In the case of `CC(OC(=O)c1cnccn1)C(=O)Nc1nc(-c2cccc([N+](=O)[O-])c2)cs1` (stereo not given), the Potency entry is “inactive”.

Turning to `O=C(CCCN1C(=O)/C(=C/c2ccco2)SC1=S)Nc1ccccc1`, the Potency entry is “inactive”.

With `O=C(CSc1nnnn1C1CCCCC1)NCCc1ccccc1`, the Potency entry is “inactive”.

In the case of `CCCCCNC(=O)N[C@H](C(=O)O)C(C)C`, the Potency entry was “inactive”.

Turning to `O=C(Nc1ccc(Cl)cc1C(F)(F)F)c1ccccc1`, the Potency result was “inactive”.

In the case of `C=CCn1c(SC(F)F)nc2scc(-c3ccco3)c2c1=O`, the Potency result was “inactive”.

Regarding `O=C(N/N=C/c1cccc(F)c1)NC1CCCCC1`, the Potency result was “inactive”.

Turning to `OC1(C2(O)CC(c3ccccc3)ON2)CCCCC1` (stereo not given), the Potency result is “inactive”.

As for `CCOP(=O)(OCC)C(NC(=O)Nc1ccccc1)C(N)=O` (stereo not given), the Potency entry is “inactive”.
